Screening data (PubChem)
A selection: hits, their analogues and other compounds. The true share with any hit is near 21%.
NS1 function inh = influenza NS1 inhibition; Potency, µM (highest dose often 46.1 µM), inactives show at the highest dose activity, positive = more growth; 0.4% of 270,000 active; AID 2326; calls by dose curve; note: potency is the fitted concentration of half-maximal effect; actives are rising curves; nearly all actives have a fitted effect of over 50% in size
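Compounds were scored for reversing the slow growth caused by influenza A NS1 in S. cerevisiae, measured by optical density at 600 nm. Assay medium contained 2% galactose at pH 6.0; NS1-free yeast of the same strain were the positive control.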
Shiga toxin inh = Shiga toxin inhibition. inhibition, % at 38.7 µM. AID 2315. Vero cells, Shiga toxin protein synthesis inhibition reporter. 9.2% of 290,000 active; in the data active = inhibition mostly above about 28%, no sharp cut-off; inactive = mostly below about 43%; note: 0% is about no effect
Giardia FBPA inh = Giardia lamblia aldolase inhibition; A8B2U2; purified Giardia FBPA; Potency, µM (highest dose often 59.6 µM), without a hit: at the highest dose activity, negative = inhibition, usual class: inhibitors; 0.71% of 290,000 active; note: potency is the fitted concentration of half-maximal effect; % is set by controls: 0 for no effect and ±100 for the full control effect; nearly all actives have a fitted effect of over 55% in size
Target sequence (A8B2U2 whole entry, looked up): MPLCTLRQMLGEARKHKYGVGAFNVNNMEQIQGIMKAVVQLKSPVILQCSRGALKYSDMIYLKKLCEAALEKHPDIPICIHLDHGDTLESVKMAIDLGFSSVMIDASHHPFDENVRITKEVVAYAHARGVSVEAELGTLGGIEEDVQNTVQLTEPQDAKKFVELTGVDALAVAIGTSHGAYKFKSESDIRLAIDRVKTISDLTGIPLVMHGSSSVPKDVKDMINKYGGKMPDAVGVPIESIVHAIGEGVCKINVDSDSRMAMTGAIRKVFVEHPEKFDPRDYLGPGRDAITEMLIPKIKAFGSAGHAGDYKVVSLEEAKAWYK
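40 nM FBPA preincubated 10 min at RT with compound (up to 57.5 uM final), then substrate plus GAPDH/TPI/NAD/arsenate coupling and diaphorase/resazurin added. Fluorescence read after 20 min at RT, 525/598 nm.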
Pf growth 48h = inhibits P. falciparum growth in the first generation, 48 h; 5.9% of 310,000 active; P. falciparum luciferase growth in erythrocytes, 48 h; Potency, µM (doses to about 28.7 µM), without a hit: at the highest dose activity change, negative = inhibition, usual class: inhibitors; note: potency is the fitted concentration of half-maximal effect; % is set by controls: 0 for no effect and ±100 for the full control effect
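Parasite viability was followed by luminescence of a genomically integrated firefly luciferase. Cultures held 0.1% parasitemia at 2% hematocrit (final), incubated under 5% CO2 at 37 C.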
CHX counter = counter-screen for Shiga toxin inhibitors: cycloheximide protein synthesis inhibition. cell reporter, cycloheximide protein synthesis inhibition counterscreen. max response, %. 12% of 300,000 active; in the data active = max response mostly above about 13%, no sharp cut-off; inactive = mostly below about 14%; note: read at 38.3 µM for the half of the compounds with a filed dose; 0% is about no effect
Pf growth 96h = inhibits malaria parasite growth, 96 h; 6.9% of 320,000 active; P. falciparum luciferase reporter growth, 96 h; AID 504834; Potency, µM (doses to about 28.7 µM), without a hit: at the highest dose activity change, negative = inhibition, actives largely listed as inhibitors; note: potency is the fitted concentration of half-maximal effect; % is set by controls: 0 for no effect and ±100 for the full control effect
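Infected RBCs, 2% Hct / 0.05% parasitemia final; luciferase-reporter P. falciparum; cpd 96 h, 37 C, 5% CO2; luciferase detection reagent; luminescence.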
* marks the source's active call; other numbers are inactive results; ? = inconclusive; . = no result shown. Unless noted, calls come from the whole dose curve; as a rule, active = well fitted curve in the direction sought with a large enough effect; inconclusive = small, poorly fitted or top-dose-only effect, or another doubt; inactive = no such curve, though single readings can be large; an effect the other way counts as inactive or inconclusive.

SMILES	NS1 function inh	Shiga toxin inh	Giardia FBPA inh	Pf growth 48h	CHX counter	Pf growth 96h
Cc1ccc(S(=O)(=O)N2CCN(C(=O)Cn3c(=O)oc4ccccc43)CC2)c(C)c1	.	.	.	-29.9%	.	?
C[C@@](N)(Cc1c[nH]c2ccccc12)C(=O)O	-6.9%	.	.	.	.	.
COc1cccc(CNS(=O)(=O)c2c(C)[nH]c(C)c2C(=O)N2CCCC2)c1	2.8%	9.0	.	-1.6%	0.9	14.0%
COc1ccc(/C(N)=N/OC(=O)c2cc(-c3ccccc3)nc3ccccc23)cc1	0.7%	-24.4	4.0%	33.5%	-0.4	98.4%
Cc1ccccc1OCC(O)CN1C(=O)c2ccccc2C1=O (stereo not drawn)	-5.9%	38.7*	3.8%	14.2%	37.1*	-18.7%
CCOCCCNc1ncnc2c1[nH]c1ccccc12	-27.5%	-1.8	-1.0%	10.4µM*	12.5*	?
COc1ccc(S(=O)(=O)N2CCCC(C(=O)NCc3cccnc3)C2)cc1OC (stereo not drawn)	.	.	.	-20.3%	.	?
CCOC(=O)c1sc(N=NC2=C(O)CCCC2=O)c(C(=O)OCC)c1C	.	16.2	-16.8%	0.0%	17.6*	56.5%
COc1ccccc1N1CCN(C(=O)C(=O)c2c[nH]c3ccccc23)CC1	-19.3%	-7.6	.	-9.1%	9.8	5.9%
NC(=O)C1(N2CCCCC2)CCN(C(=S)Nc2cc(F)cc(F)c2)CC1	0.3%	-3.0	-0.2%	-15.3%	-2.3	19.2%
Cc1cc(C)c2c(N)c3ccccc3nc2n1	-21.0%	72.5	0.1%	14.7µM*	2.6	106.1%
CCOc1ccc(C(=O)Nc2nnc(NC(=S)Nc3ccccc3)s2)cc1	.	69.9*	13.2%	?	25.5*	?
Cc1ccnc(NC(=O)c2ccc(Cl)s2)c1	-14.0%	69.5*	4.3%	167.6%	53.0*	214.4%
COc1ccccc1-c1nc2c(c(SCC(=O)N3CCCCC3)n1)Cc1c(CO)cnc(C)c1O2	16.3%	-0.8	-12.9%	10.4µM*	-1.0	1.65µM*
CN(C)S(=O)(=O)c1cc(NC(=O)CNCc2ccccc2)ccc1Cl	1.6%	66.9*	?	-11.2%	41.1*	?
Cc1cc(-n2c(SCC(=O)Nc3ccc(Br)cc3)nc3n[nH]c(C)c3c2=N)ccc1Cl	-2.4%	-3.6	2.0%	?	0.9	43.8%
CC1CCN(S(=O)(=O)c2ccc3c(c2)oc(=O)n3C)CC1	2.4%	-8.1	9.3%	-7.8%	2.5	0.465µM*
C=CCNC(=O)/C(C#N)=C/c1c(N(Cc2ccccc2)Cc2ccccc2)nc2ccccn2c1=O	?	12.7	5.9%	5.22µM*	5.0	9.28µM*
CC(O)CNC(=O)C1CCN(Cc2ccc(OCc3ccccc3)cc2)CC1 (stereo not drawn)	-11.0%	129.9*	-26.4%	9.0%	36.8*	29.0%
O=C(Nc1ccc(F)c(F)c1)c1cccnc1	-4.4%	-8.2	5.7%	.	1.1	10.4µM*
COc1cccc(C(=O)Nc2nc(-c3ccncc3)cs2)c1	.	30.8	?	30.1%	6.4	-24.0%
COc1ccc(N=Nc2ccc(O)c3ncccc23)cc1	17.0%	5.9	-2.4%	0.586µM*	5.0	0.522µM*
N/C(=N\OC(=O)Nc1ccc(Cl)cc1)c1ncc(C(F)(F)F)cc1Cl	-6.7%	-2.7	-2.1%	.	8.7	25.6%
C/C(=N\NC(=O)c1cccc(S(=O)(=O)N2CCOCC2)c1)c1cc2ccccc2o1	-0.2%	-7.1	-7.9%	-15.9%	-5.0	7.5%
COC(=O)[C@@]1(Cc2ccc(F)cc2)[C@H]2c3cc(C(=O)N(C)C)n(CCc4ccccn4)c3C[C@H]2CN1C(=O)c1ccccc1	-22.7%	-16.1	-7.0%	2.62µM*	-3.3	3.29µM*
SMILES	NS1 function inh	Shiga toxin inh	Giardia FBPA inh	Pf growth 48h	CHX counter	Pf growth 96h
Cc1ccc(C)c(NNC(=O)C(=O)NNc2cc(C)ccc2C)c1	-0.1%	-9.9	-8.0%	-8.5%	2.2	-8.5%
FC(F)(F)c1nc(-c2cccs2)ncc1-c1nnnn1-c1ccc(Cl)cc1	-36.7%	2.8	-6.8%	.	-2.1	22.6%
O=C(CP(=O)(c1ccccc1)c1ccccc1)Nc1cccc(CP(=O)(c2ccccc2)c2ccccc2)c1	-6.7%	8.8	6.1%	?	-1.3	7.38µM*
CCCCC(CC)CNC(=O)CCS(=O)(=O)c1cccc2nsnc12 (stereo not drawn)	4.2%	-24.3	2.8%	4.1%	-0.6	-4.9%
O=C(CCC(=O)Nc1nnc(C2CCCCC2)s1)NCc1cccs1	5.6%	22.2	7.5%	20.0%	6.4	10.4µM*
CCOc1ccc(S(=O)(=O)N(CC)CC(=O)NC2CCS(=O)(=O)C2)cc1 (stereo not drawn)	.	.	.	-6.0%	.	-1.6%
O=C(NCc1ccccn1)C1CCN(Cc2cccc(OCc3ccccc3)c2)CC1	-11.2%	-4.6	11.0%	-6.1%	-2.1	?
COCCNC(=O)CN(C(=O)CCC(=O)Nc1ccccn1)c1cc(C)ccc1C	13.7%	1.6	0.7%	-14.9%	-1.5	?
O=C(CSc1nc(C(F)(F)F)cc(=O)[nH]1)Nc1ccc2c(c1)OCCO2	.	.	.	7.3%	.	-1.2%
Cc1noc(C)c1C(=O)NCc1cccs1	7.9%	20.5	3.2%	15.4%	4.1	-11.0%
CC(=O)NCc1nc2ccccc2n1Cc1ccccc1C	2.5%	-5.6	0.5%	-7.7%	1.0	?
CCCC1c2ccc(C)n2CCN1C(=O)Nc1ccccc1Cl (stereo not drawn)	2.6%	73.6*	?	?	26.2*	2.62µM*
COc1ccc(Oc2ncc3nc(-c4cccs4)c(=O)n(Cc4cccc(OC)c4)c3n2)cc1	.	.	-20.1%	.	.	.
CC(C)N1CCC(N2CCN(Cc3ccc(-c4ccc(Cl)cc4)o3)CC2CCO)CC1 (stereo not drawn)	-6.9%	7.2	2.9%	2.33µM*	1.8	?
CCOc1ccccc1N(C)S(=O)(=O)c1ccc2c(c1)N(C(C)=O)CCO2	-4.3%	-11.8	.	-1.8%	-1.2	1.85µM*
CCOC(=O)C(=NC(C)C)NNc1cc(Cl)ccc1Cl	4.1%	-12.2	-0.5%	?	1.5	0.0%
COC(=O)[C@@]12CCCN1[C@H](c1ccc(-c3ccc(F)cc3)cc1)[C@H]1C(=O)N(C)C(=O)[C@H]12	.	.	.	1.17µM*	.	?
O=C(COC(=O)c1ccc2c(=O)n3c(nc2c1)CCC3)Nc1ccc(OC(F)F)cc1	6.4%	-2.9	1.1%	15.2%	-2.3	22.6%
